Bioassay records: PubChem BioAssay, National Center for Advancing Translational Sciences (NCATS)
p53 reactivation – restores transcriptional activity of mutant p53 | H1299 p53-A138V BP100-luciferase reporter, luminescence, 24 h | Potency, µM (highest dose often 92.2 µM), for inactives: at the top dose activity change, positive = activation, actives largely listed as activators | 320,000 compounds, 0.063% hits | AID 504706; further: potency means the concentration at half of the fitted maximal effect; % of control where 0% means no effect; nearly all actives have a fitted effect of over 45% in size
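p53-null H1299 cells stably carrying temperature-sensitive p53-A138V and a BP100-luciferase reporter were pinned with compounds (4-point, 1:5 series) and held 24 hrs at 37 deg C. Luminescence was read 10 min after detection reagent.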
ALOX12 inh – blocks human arachidonate 12S-lipoxygenase. P18054. purified 12hLO, xylenol orange hydroperoxide absorbance. Potency, µM (titrated, usually from 108 µM), for inactives: at the highest dose activity change, negative = inhibition, hits mostly inhibitors. 580,000 compounds, 1.1% hits. AID 1671190; further: potency means the concentration at half of the fitted maximal effect; on the % scale 0 is the no-effect control and ±100 the full control effect
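Hydroperoxide product was detected by ferrous iron/xylenol orange as the 573 to 405 nm absorbance ratio. Arachidonic acid at 40 uM (final) was turned over for 30 min at room temperature by 150 nM human 12hLO, pH 7.0 Hepes buffer, after 15 min compound preincubation.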
CCT chaperon mod – changes cytosolic chaperonin activity. activity change, % (test concentration not listed), hits read low. purified chaperonin ATPase assay, HTRF ADP detection, 30 min. 360,000 compounds, 0.3% hits; in the data active means activity change below about -30%; further: on the % scale 0 is the no-effect control and ±100 the full control effect
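We incubate TRiC, 40 or 20 nM final, with library compounds at 76 uM and 10 uM ATP for 30 min at 37 °C. ADP formed is detected with Transcreener HTRF reagents after 30 min at room temperature.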
S-ASM inh – inhibitors of human secretory acid sphingomyelinase | P17405 | placental ASM, HMU-PC fluorogenic substrate, 60 min | Potency, µM (top dose mostly 57.5 µM), for inactives: at the top dose activity change, negative = inhibition, actives largely listed as inhibitors | 340,000 compounds, 0.006% hits | AID 504937; further: potency means the concentration at half of the fitted maximal effect
Target sequence (P17405 47-631 limits assumed): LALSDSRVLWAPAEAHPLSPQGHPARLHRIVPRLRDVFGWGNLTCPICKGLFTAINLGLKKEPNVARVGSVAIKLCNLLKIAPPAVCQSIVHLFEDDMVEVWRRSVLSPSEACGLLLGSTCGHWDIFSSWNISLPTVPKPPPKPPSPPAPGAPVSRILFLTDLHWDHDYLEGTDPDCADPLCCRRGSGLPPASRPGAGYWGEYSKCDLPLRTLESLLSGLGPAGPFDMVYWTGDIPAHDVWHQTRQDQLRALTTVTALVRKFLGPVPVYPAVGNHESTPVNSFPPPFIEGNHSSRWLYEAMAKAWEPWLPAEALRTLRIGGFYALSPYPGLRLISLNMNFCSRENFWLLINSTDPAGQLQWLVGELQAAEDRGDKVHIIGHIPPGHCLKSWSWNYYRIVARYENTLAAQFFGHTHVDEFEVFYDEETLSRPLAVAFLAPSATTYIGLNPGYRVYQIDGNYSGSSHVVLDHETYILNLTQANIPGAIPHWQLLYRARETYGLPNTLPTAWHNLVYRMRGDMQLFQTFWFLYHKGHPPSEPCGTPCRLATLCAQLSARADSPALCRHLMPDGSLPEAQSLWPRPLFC
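Human placenta-derived ASM preincubated with compound 10 min at room temperature, then reacted with 9 uM (final) fluorogenic HMU-PC substrate for 60 min at 37 C. Stop solution raises pH to 10; fluorescence read at Ex 386/Em 447 nm.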
MmCpn inh – blocks the Methanococcus maripaludis chaperonin Mm-Cpn. purified Mm-Cpn ATPase, ADP Transcreener TR-FRET. Potency, µM (doses to about 76.9 µM), for inactives: top-dose activity, negative = inhibition, hits mostly inhibitors. 330,000 compounds, 0.031% hits. AID 504842; further: potency means the concentration at half of the fitted maximal effect; on the % scale 0 is the no-effect control and ±100 the full control effect; nearly all actives have a fitted effect of over 80% in size
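Eu-cryptate anti-ADP/ADP-d2 competition gives a ratio inversely related to ADP. Enzyme at 25 nM was pre-exposed to compound for 10 min, then given 10 uM ATP for 30 min, 37°C throughout.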
PINK1 expr mod – PINK1 expression modulation; 410,000 compounds, 0.2% hits; PINK1 immunofluorescence, high-content cytometry, 24 h; Potency, µM (titrated, usually from 76.6 µM), inactives show at the highest dose activation (PINK1 increase), usual class: activators; AID 624263; active means well fitted activation curve with a large enough effect; inconclusive means small, poorly fitted or top-dose-only effect; cell line not stated here; further: potency means the concentration at half of the fitted maximal effect; % of control where 0% means no effect; nearly all actives have a fitted effect of over 65% in size
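Cells are seeded, rested 12 hours, then given compound at five concentrations or DMSO for 24 hours. After fixation, blocking and antibody staining, PINK1 amount and mitochondrial localization are scored; CCCP serves as control.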
Starred values were filed as active, the others as inactive; u = inconclusive; x = no result shown; [ ] = remark or other dose. This is a sample that favours compounds with a hit; in the whole collection about 1.4% have one here. Unless noted, the call rests on the fitted dose curve; in most records, active means well fitted curve in the direction sought with a large enough effect; inconclusive means small, poorly fitted or top-dose-only effect, or another doubt; inactive means no such curve, though single readings can be large; an effect the other way counts as inactive or inconclusive.

SMILES | p53 reactivation | ALOX12 inh | CCT chaperon mod | S-ASM inh | MmCpn inh | PINK1 expr mod
O=S(=O)(NCCN1CCOCC1)c1ccc(F)c(Cl)c1 | -5% | 20µM* | 0 | -1% | 3% | 4%
COc1ccc(-c2cc(-c3cccc(OC)c3OC)cn3cncc23)cc1 | x | 71µM* | x | x | x | x
COC(=O)/C=C1\N/C(=N\c2nc(C)cc(C)n2)N(c2ccccc2)C1=O | 3% | u | -38* | 1% | -1% | 0%
COc1ccccc1CN1CCCn2nc(C)c(-c3cccnc3N3CCOCC3)c21 | x | 13%[176 µM] | x | x | x | x
COc1ccc(C(=S)N2CCOCC2)cc1OC(=O)c1cccc([N+](=O)[O-])c1 | -2% | -17% | -1 | -3% | 2% | 1%
COc1ccc(CNc2ccc([N+](=O)[O-])cn2)cc1 | u | 0% | 1 | -2% | 1% | 0%
Cc1c(C#N)c(O)[nH]c(=O)c1N=Nc1ccc(S(N)(=O)=O)cc1 | 5% | 40µM* | 0 | u | 0% | 1%
S=C(NCc1ccco1)NCc1ccco1 | x | 32µM* | 0 | 2% | x | -4%
CC(=O)N1c2c(cc(Br)cc2S(=O)(=O)Nc2c(C)n(C)n(-c3ccccc3)c2=O)CC1C (centres undefined) | 1% | u | -41* | 6% | 1% | -1%
CC(=O)NC1(C)CCN(Cc2ccccc2-c2ccc3c(ccn3C)c2)C1 (centres undefined) | x | 28µM* | x | x | x | x
COc1ccc(Cc2c(-c3cccc(Br)c3)nc3ccc(Cl)cn23)c(C)c1 | x | 0% | 1 | x | x | 2%
CSc1ncc(Cl)c(C(=O)Nc2ccc(S(=O)(=O)N3CCCCC3C)cc2)n1 (centres undefined) | x | 1% | x | x | x | x
Cc1ccn2c(Nc3ccc4c(c3)OCCO4)c(-c3ccc(Cl)s3)nc2c1 | x | u | x | x | x | -2%
COc1ccc(C)cc1NC(=O)CC(c1cccc(F)c1)n1cccc1 (centres undefined) | x | -26% | x | x | x | x
O=C(NC(=S)NCCC1=CCCCC1)c1ccco1 | 6% | 45µM* | -2 | 0% | -2% | 7%
CN(C)c1ccc(-c2nc3ccc(Cl)cn3c2Nc2ccc3c(c2)OCCO3)cc1 | x | 5.6µM* | x | x | x | -4%
O=C(CSc1ccc2c(c1)OCCO2)NCc1ccccc1 | 14% | -2% | 0 | 6% | 0% | 0%
Cc1ccc2[nH]c(-c3ccc(Cl)cc3)c(C#N)c2c1 | x | -10% | x | x | x | x
Cc1ccc(-c2cc(C(=O)Nc3nncs3)c3ccccc3n2)cc1C | x | -36% | x | x | x | x
CN1/C(=C\C(=S)Nc2ccccc2)C(C)(C)c2ccccc21 | 4% | -17% | -1 | 6% | -9% | 11%
Fc1ccc(/C=N/Nc2ccc3ccccc3c2)c(F)c1 | x | 2.5µM* | x | x | x | x
CCOc1ccc2nc(NC(=S)N(C)C)sc2c1 | u | 45µM* | -1 | -2% | -1% | 1%
Cn1c(SCC(=O)Nc2sccc2C#N)nnc1-c1ccc(Cl)cc1 | x | -9% | x | x | x | x
Fc1ccccc1CN1CCN(c2ncccn2)CC1 | 10% | 0.56µM* | 3 | -1% | -1% | -1%
CC(=O)c1ccc(N=Nc2ccc(C)cc2)cc1 | 11% | 20% | 0 | -2% | 1% | 6%
SMILES | p53 reactivation | ALOX12 inh | CCT chaperon mod | S-ASM inh | MmCpn inh | PINK1 expr mod
CCNc1c([N+](=O)[O-])c(=O)n(CC)c2ccccc12 | -3% | 117% | -1 | 0% | 1% | 2%
CN(C)/C=C/C(=O)c1cnc(-c2ccccc2Cl)s1 | 9% | 8.9µM* | 0 | -7% | -7% | 0%
CCCNc1c(NC(=O)Nc2ccc(OC)cc2)c(=O)oc2ccccc12 | x | -20% | x | x | x | x
CC(=O)c1cccc(NC(=O)c2cccc[n+]2[O-])c1 | x | -37% | x | x | x | x
CCn1c(CCNC(=O)c2ccccc2F)nnc1SCC(=O)N1CCc2ccccc21 | x | 55% | x | x | x | x
Cc1ccccc1NC(=O)c1sc2c(c1C)C(c1cccs1)CC(=O)N2 (centres undefined) | x | 25µM* | x | x | x | x
COCCOCC1(CNC(=O)c2cnccn2)C[C@@H](O)[C@@H](O)C1 (some centres undefined) | x | 64%[176 µM] | x | x | x | x
CC(=O)Nc1ccccc1OCc1cccc(C)c1 | x | -9% | x | x | x | x
